# Compound activity deposited in PubChem by National Center for Advancing Translational Sciences (NCATS).
# The list is not random: actives were taken first. Their share in the collection is about 6.7%.
# MCF10A rereplic – induces DNA re-replication in MCF 10a normal breast cells; MCF 10A DNA re-replication, Hoechst nuclear intensity, 48 h; Potency, µM (doses to about 46.1 µM), without a hit: at the highest dose activity, positive = re-replication, most hits filed as activators; actives 2.9% (n = 350,000); note: % of control where 0% means no effect; nearly all actives have a fitted effect of over 50% in size
# KB-V1 cytotox – KB-V1 MDR subline cytotoxicity | KB-V1 MDR cells viability, CellTiter-Glo, 72 h | Potency, µM (series often up to 46.1 µM), usual class: cytotoxic | actives 3.4% (n = 400,000); note: % is set by controls: 0 for no effect and ±100 for the full control effect; nearly all actives have a fitted effect of over 60% in size
#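 Readout: CellTiter-Glo luminescence, 10 min after addition. Cells: KB-V1 MDR subline, 72 h at 37 degrees C with compound. Analysis: corrected, normalized data fitted to concentration-effect curves.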
# PINK1 modulator – changes PINK1 expression; PINK1 immunofluorescence, high-content cytometry, 24 h; Potency, µM (doses to about 76.6 µM), for inactives: at the top dose activation (PINK1 increase), hits mostly activators; actives 0.2% (n = 410,000); AID 624263; active = well fitted activation curve with a large enough effect; inconclusive = small, poorly fitted or top-dose-only effect; cell line not stated here; note: % of control where 0% means no effect; nearly all actives have a fitted effect of over 65% in size
#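 PINK1 protein level read as immunofluorescence by microplate cytometer in a fixed, stained stable cell line after 24 h exposure to five compound concentrations, with CCCP as control.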
# KB-3-1 tox – kills parental KB-3-1 adenocarcinoma cells; Potency, µM (series often up to 46.1 µM), usual class: cytotoxic; actives 1.4% (n = 400,000); KB-3-1 viability, CellTiter-Glo ATP luminescence, 72 h; AID 1347075; note: % is set by controls: 0 for no effect and ±100 for the full control effect; nearly all actives have a fitted effect of over 60% in size
#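 Viability of parental KB-3-1 cells, measured by CellTiter-Glo luminescence, followed a 72 h incubation at 37 °C with pinned compounds in phenol-red-free DMEM containing 10% FBS.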
# SW480 rerep – inducers of DNA re-replication in SW480 colon cancer cells | SW480 DNA re-replication, Hoechst DNA content imaging, 48 h | Potency, µM (titrated, usually from 46.1 µM), inactives show at the top dose re-replication activation, usual class: activators | actives 1.8% (n = 340,000); note: % of control where 0% means no effect; nearly all actives have a fitted effect of over 55% in size
#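 250 cells/well; 23 nL cpd via pin tool; 48 hr, 37 C, 5% CO2; Hoechst 40 min; imager read of total nuclear intensity, ex 405/em 500-530 nm.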
# Numbers without * were called inactive; i = inactive; ? = inconclusive; nt = no result shown; [ ] = dose if it differs, or a comment. Unless noted, calls come from the whole dose curve; as a rule, active = well fitted curve in the direction sought with a large enough effect; inconclusive = small, poorly fitted or top-dose-only effect, or another doubt; inactive = no such curve, though single readings can be large; an effect the other way counts as inactive or inconclusive. Potency is the fitted concentration of half-maximal effect.
SMILES,MCF10A rereplic,KB-V1 cytotox,PINK1 modulator,KB-3-1 tox,SW480 rerep
Cc1ccc(-c2nnc(Nc3ccc(Br)cc3)c3ccccc23)cc1S(=O)(=O)N1CCCCC1,nt,i,5.3%,i,nt
CCCOc1ccccc1C1CC(=O)Nc2cc3c(cc21)OCCO3 (centres undefined),?,2.59µM*,1.9%,1.3µM*,?
C(=C\c1ccccc1)/CN1CCN(c2ncnc3c2oc2ccccc23)CC1,78.7%,3.66µM*,-1.2%[38.3 µM],?,19.4%
Nc1cc(S(=O)(=O)Nc2ccccc2Cl)ccc1N1CCOCC1,0.4%,i,1.6%,?,-2.1%
Cc1ccc(OCC(=O)Nc2sc3c(c2C(N)=O)CCCC3)c(C(C)(C)C)c1,nt,i,8.2%,i,nt
COc1ccc(S(=O)(=O)N2CCN=C2SCc2cccc(F)c2)cc1,1.4%,?,-0.5%,i,16.9%
COc1ccc(OCC(=O)Nc2ccc(N3CCN(C(=O)c4ccco4)CC3)cc2)cc1,?,i,0.2%,i,-1.4%
CCn1c(=O)c(C(=O)NCc2ccccc2)c(O)c2ccccc21,?,i,6.3%,i,-12.4%
O=C(CCC1N=C2c3ccccc3N=C(SCc3cccc(F)c3)N2C1=O)NCc1ccc(F)cc1 (centres undefined),nt,i,-0.3%,i,nt
COc1ccc(-n2c(O)c(C=Nc3ccccc3)c3ccccc3c2=O)cc1,?,i,1.5%,?,?
CN(Cc1ccc(Cl)cc1)C(c1cc2ccccc2o1)c1nnnn1C(C)(C)C (centres undefined),nt,?,2.2%,?,nt
COc1cccc(-c2nc(CS(=O)(=O)CC(=O)N3CCN(c4ccccc4)CC3)c(C)o2)c1,nt,i,0.2%,i,nt
O=C(NCC(c1ccco1)N1CCCCC1)c1cccc(NS(=O)(=O)c2ccc(Br)cc2)c1 (centres undefined),18.4µM*,?,-0.2%,i,3.9%
COC(=O)c1cc(-c2cc(OC)ccc2OC)nc2c1c(=O)n(C)c(=O)n2Cc1ccccc1,6.51µM*,?,3.3%,i,2.31µM*
Cc1ccc(S(=O)(=O)N2CCC(C(=O)N3CCC[C@H]3C(=O)NCc3ccccc3)CC2)cc1,2.1%,?,7.3%[38.3 µM],i,-16.6%
Cc1cc(C(=O)N2CCCC(C(=O)c3ccc(Cl)cc3C)C2)no1 (centres undefined),?,?,-1.0%,i,23.1µM*
NC(=S)N=Nc1c(O)n(CCCl)c2ccccc12,4.6%,?,1.4%,?,-73.6%
Cc1ccccc1OCC(O)CNC1CCC(NCC(O)COc2ccccc2C)CC1 (centres undefined),?,18.4µM*,-2.0%,3.26µM*,4.11µM*
COc1ccc(-c2ccnc(-c3ccc(O)cc3)n2)cc1,2.06µM*,7.31µM*,0.1%,5.8µM*,8.2µM*
CCC(=O)N1CCN(c2ccc(OC)cc2[N+](=O)[O-])CC1,0.4%,i,-1.1%[38.3 µM],i,-2.8%
CC1(C)Oc2ccc3ccc(=O)oc3c2/C(=C/Nc2cccc(O)c2)C1=O,11.6µM*,?,-3.6%,i,?
CC(NC(=O)Cn1c(=O)oc2cc(S(=O)(=O)NCc3ccccc3)ccc21)c1ccccc1 (centres undefined),nt,i,4.5%,i,nt
CCOC(=O)c1ccc(CC2S/C(=C(\C#N)C(C)=O)NC2=O)cc1 (centres undefined),?,i,0.4%,?,-2.2%
CCN(CC)c1ccc2c(C)c(-c3ccc(N)cc3)c(=O)oc2c1,3.66µM*,i,-2.0%,?,8.2µM*
COc1ccc(N(CC(=O)Nc2ccccc2C(F)(F)F)C2=NC3CS(=O)(=O)CC3S2)cc1 (centres undefined),-5.7%,i,0.9%,?,0.6%
SMILES,MCF10A rereplic,KB-V1 cytotox,PINK1 modulator,KB-3-1 tox,SW480 rerep
CC1CCCN(C(=O)CN2CCC(c3nc4ccc(Cl)cc4[nH]3)CC2)C1 (centres undefined),1.7%,?,-1.0%,i,-11.6%
S=c1nc(NCc2cccc(Cl)c2)c2ccccc2[nH]1,21.3%,i,8.7%,i,-13.9%
CCOC(=O)C1C(=O)OC(C)(C)C1C(C)C(=O)c1ccc(C)cc1 (centres undefined),2.6%,14.6µM*,2.7%[38.3 µM],i,-5.3%
NC(=S)Cc1ccccc1Cl,-0.4%,i,-1.4%,i,18.4µM*
Cc1cc(/C=C\c2ccc3cc(N(C)C)ccc3[n+]2C)c(C)n1-c1ccccc1,-2.8%,?,?,4.61µM*,-8.2%
CCOC(=O)/C(Sc1nc(-c2ccccc2)cc(-c2ccccc2)c1C#N)=C(\C)O,3.66µM*,i,0.3%,i,11.6µM*
CCOC(=O)N/N=C\c1ccccc1OC/C=C/c1ccccc1,?,i,2.5%,i,?
COc1ccc(-c2nnc(NC(=O)c3ccc([N+](=O)[O-])o3)o2)c(OC)c1,8.2µM*,?,3.8%,i,16.4µM*
CCOC(=O)c1c(/N=C/N(C)C)sc(/C=N/Nc2ccccc2)c1-c1ccc(Cl)cc1,20.6µM*,i,-2.7%,i,?
O=C(CCc1nc2ccccc2s1)N1CCOc2ccc(CN3CCc4sccc4C3)cc2C1,nt,nt,0.5%,nt,nt
NC(=O)Cn1c(=O)n(CCc2ccccc2)c(=O)c2c3c(sc21)CCCC3,-5.6%,4.11µM*,-2.0%[38.3 µM],i,?
O=C(OCn1ncc(Br)c(Br)c1=O)c1ccc(F)cc1,4.61µM*,5.17µM*,-1.5%,3.26µM*,4.11µM*
CC(=O)OC[C@H]1O[C@@](COC(C)=O)(O[C@H]2O[C@H](COC(C)=O)[C@@H](OC(C)=O)[C@H](OC(C)=O)[C@H]2OC(C)=O)[C@@H](OC(C)=O)[C@@H]1OC(C)=O,-4.8%,nt,nt,nt,-4.5%
COC(=O)c1ccc(CSc2nnc(Nc3ccc(OC)cc3)s2)o1,16.0%,i,-1.4%,i,3.2%
COc1ccc(C(C)(C)C)cc1NC(=O)CCCN1C(=O)CN(C)C1=O,-0.5%,i,0.9%,i,1.9%
O=C(c1ccc(CS(=O)Cc2ccc(Cl)cc2)o1)N1CCN(c2cccc(Cl)c2)CC1 (centres undefined),?,?,-0.3%,i,-2.2%
O=C(Nc1ccc(O)cc1)c1cc2n(n1)C(C(F)(F)F)CC(c1ccco1)N2 (centres undefined),?,?,4.7%,10.3µM*,?
CO[C@]1(NC(=O)C2SC(=C(C(N)=O)C(=O)O)S2)C(=O)N2C(C(=O)O)=C(CSc3nnnn3C)CS[C@H]21 (some centres undefined),1.9%[20.6 µM],nt,nt,nt,-4.6%[20.6 µM]
COc1ccc(C(=O)NC(Nc2ccc(C)cc2)C(Cl)(Cl)Cl)cc1 (centres undefined),5.3%,14.6µM*,?,?,-7.7%
N#Cc1c(NC(=O)CSc2ccccn2)oc(-c2ccccc2)c1-c1ccccc1,20.6µM*,i,6.5%,i,10.4%
